Here are results for five compounds from PubChem BioAssay.

Activity calls are given as the source filed them.

A short description of test [1]: small molecules captured by biotinylated probe aFSTL3 – biochemical, small-molecule microarray, fluorescence 635/667, stem cell growth factor project, primary screen (AID 1064).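 Also: measures binding of the biotinylated anti-FSTL3 antibody to printed compounds.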 As to conditions: higher = more signal.
Test [2] is described as follows: binders from COS7 lysate, DM2A8 probe, primary screen, torsin A project, cell lysate, small-molecule microarray, fluorescence 635/667 (AID 1065). As to conditions: higher = more signal, COS7 lysate expressing mutant human TOR1A.
Test [3] can be described thus: small molecules captured by biotinylated probe aFGF2 – biochemical, small-molecule microarray, fluorescence 635/667, stem cell growth factor project, primary screen (AID 1067).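 Also: measures binding of biotinylated aFGF2 protein to printed compounds on slides; z-score merges feature fluorescence and signal-to-noise across triplicate slides.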 As to conditions: higher = more signal.
Test [4] in a line: small molecules captured by biotinylated probe aFGF10 – biochemical, small-molecule microarray, fluorescence 635/667, stem cell growth factor project, primary screen (AID 1071).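 Also: score merges 667 nm spot intensity and signal to noise from triplicate slides.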 As to conditions: higher = more signal.
The target of test [5] is Neurogenic locus notch homolog protein 2 (Homo sapiens) (UniProt Q04721). In words: small molecules binding Notch2 protein – biochemical, small-molecule microarray, 635 nm fluorescence, stem cell growth factors, primary screen (AID 1073). As to conditions: higher = more signal.
The target in test [6] is Pro-neuregulin-1, membrane-bound isoform (Homo sapiens) (UniProt Q02297). The test can be described thus: small molecules binding neuregulin-1 protein – biochemical, small-molecule microarray, fluorescence 635/667, psychiatric disease protein project, primary screen (AID 1075).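 Also: score combines 667 nm spot fluorescence with signal to noise.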 The settings on record: NRG1 binding, 635 nm fluorescence, higher = more signal.
Sequence of Pro-neuregulin-1, membrane-bound isoform (Homo sapiens) (Q02297 whole entry, looked up, the tested form may be a part, canonical isoform): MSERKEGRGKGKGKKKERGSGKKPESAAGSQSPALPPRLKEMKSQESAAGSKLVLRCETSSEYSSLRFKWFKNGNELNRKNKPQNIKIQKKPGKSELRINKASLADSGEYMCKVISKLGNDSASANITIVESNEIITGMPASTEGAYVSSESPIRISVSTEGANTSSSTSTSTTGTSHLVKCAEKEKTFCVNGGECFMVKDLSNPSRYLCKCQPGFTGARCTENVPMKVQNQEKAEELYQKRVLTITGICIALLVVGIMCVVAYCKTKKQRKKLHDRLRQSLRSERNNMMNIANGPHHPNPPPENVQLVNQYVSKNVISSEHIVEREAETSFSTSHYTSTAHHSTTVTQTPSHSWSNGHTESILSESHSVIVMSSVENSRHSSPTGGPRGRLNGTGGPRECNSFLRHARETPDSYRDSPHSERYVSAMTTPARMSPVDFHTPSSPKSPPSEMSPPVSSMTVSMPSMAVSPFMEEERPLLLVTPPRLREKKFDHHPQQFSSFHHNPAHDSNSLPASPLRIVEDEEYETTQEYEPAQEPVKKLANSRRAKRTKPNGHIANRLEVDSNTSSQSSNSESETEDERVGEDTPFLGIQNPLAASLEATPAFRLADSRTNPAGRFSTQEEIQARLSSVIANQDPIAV
In test [7] the test system is Neuregulin-1 EGF-like domain. In words: small molecules binding NRG1 EGF domain – biochemical, small-molecule microarray, 635 nm fluorescence, primary screen (AID 1081).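 Also: binding of the protein to compounds printed on small-molecule microarray slides.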 The settings on record: higher = more signal.
Test [8] is described as follows: FRG1 expression reporter modulators in myotubes – cell-based, C2C12 myotubes, firefly/Renilla luciferase, luminescence, FRG1 inhibition for FSHD, primary screen (AID 1084). As to conditions: FRG1 promoter luciferase, higher = more signal, called active from +8 up or from −8 down.
The nature of test [9]: small molecules captured by biotinylated probe aFST – biochemical, small-molecule microarray, fluorescence 635/667, stem cell growth factor project, primary screen (AID 1086).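 Also: score merges 667 nm fluorescence with signal-to-noise of each printed compound spot.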 The settings on record: higher = more signal.
The nature of test [10]: binders of probe aHhip on microarray, primary screen, stem cell growth factor project, biochemical, small-molecule microarray, fluorescence 635/667 (AID 1087).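 Also: score merges spot fluorescence at 667nm with spot signal to noise ratio.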 The settings on record: higher = more signal.
Test [11] relates to PRMT1 (protein arginine N-methyltransferase 1). In words: small molecules binding arginine methyltransferase PRMT1 – biochemical, small-molecule microarray, 635 nm fluorescence, primary screen (AID 1088).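 Also: binding of Prmt1 protein to compounds spotted on small-molecule microarray slides.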 As to conditions: higher = more signal.
Test [12] in a line: growth effects on S. cerevisiae YJM789 – YJM789 clinical isolate, OD600, 24 h, basal, primary screen (AID 1089).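 Also: growth of clinical yeast isolate S. cerevisiae YJM 789 seeded 1000 cells per well; test concentration not given here.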 As to conditions: higher = more signal, called active from +8 up or from −8 down.
The nature of test [13]: S. pombe growth modifiers, basal conditions – strain 972, OD600, 24 h, no modulator, primary screen (AID 1090).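 Also: basal condition with compound alone and no growth modifier present; test concentration not given here.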 The settings on record: S. pombe 972 growth, higher = more signal, called active from +8 up or from −8 down.
Test [14] in a line: budding yeast growth modifiers under rapamycin – strain BY4716, OD600, 96 h, primary screen (AID 1091). Also: test concentration not given here. As to conditions: S. cerevisiae BY4716 + rapamycin, higher = more signal, called active from +8 up or from −8 down.
Test [15] concerns the target Torsin-1A-interacting protein 2 (Homo sapiens) (UniProt Q8NFQ8). In words: small molecules binding lysate-expressed LULL1 – cell lysate, human LULL1 lysate, 635/667 nm fluorescence, primary screen (AID 1092).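 Also: score merges per-feature 667 nm fluorescence with signal-to-noise.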 The settings on record: small-molecule microarray, hLULL1 lysate binding, 635 nm fluorescence; higher = more signal.
Test [16] in a line: optical density change of DRC41 E. coli – strain DRC41, OD650, 24 h, E. coli filamentation project, primary screen (AID 1093).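 Also: MC1000 strain lacking acrAB efflux and sulA so SOS filamentation is blocked; test concentration not given here.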 As to conditions: E. coli DRC41 growth, higher = more signal, called active from +8 up or from −8 down.
Test [17] in a line: probe aLefty2 binding to arrayed compounds – biochemical, biotinylated probe, 635/667 nm fluorescence, primary screen (AID 1094).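 Also: score merges spot fluorescence near 667 nm with spot signal-to-noise ratio.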 As to conditions: small-molecule microarray, higher = more signal.
In test [18] the test system is Noggin (protein binding on small-molecule microarray). The test can be described thus: small molecules binding Noggin protein – biochemical, 635/667 nm fluorescence, primary screen (AID 1095).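 Also: score merges 667 nm feature fluorescence with signal to noise over triplicate slides.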 As to conditions: 635 nm fluorescence, higher = more signal.
Test [19] has as its target Neurogenic locus notch homolog protein 3 (Homo sapiens) (UniProt Q9UM47). The test can be described thus: small molecules binding NOTCH3 protein – biochemical, 635/667 nm fluorescence, primary screen (AID 1096). The settings on record: small-molecule microarray, 635 nm fluorescence, higher = more signal.
Test [20] can be described thus: probe aEGFR binding to arrayed compounds – biochemical, biotinylated probe, 635/667 nm fluorescence, primary screen (AID 1097).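 Also: probe is a biotinylated anti-EGFR antibody binding compounds printed on slides; score combines fluorescence near 667 nm and signal to noise of each spot.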 The settings on record: small-molecule microarray, higher = more signal.

Sequence of Torsin-1A-interacting protein 2 (Homo sapiens) (Q8NFQ8 whole entry, looked up): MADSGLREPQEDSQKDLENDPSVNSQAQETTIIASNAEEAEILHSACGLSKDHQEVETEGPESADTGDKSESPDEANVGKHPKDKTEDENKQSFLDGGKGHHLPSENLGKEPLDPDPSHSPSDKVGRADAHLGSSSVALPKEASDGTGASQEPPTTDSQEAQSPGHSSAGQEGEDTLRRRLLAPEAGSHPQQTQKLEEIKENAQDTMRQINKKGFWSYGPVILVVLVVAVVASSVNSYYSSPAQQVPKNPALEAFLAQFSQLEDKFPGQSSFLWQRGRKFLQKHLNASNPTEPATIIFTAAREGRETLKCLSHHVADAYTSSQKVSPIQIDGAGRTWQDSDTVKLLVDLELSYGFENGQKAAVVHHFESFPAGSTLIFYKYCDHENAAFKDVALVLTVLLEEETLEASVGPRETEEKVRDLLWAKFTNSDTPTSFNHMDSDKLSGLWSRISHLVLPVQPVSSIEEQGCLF
Sequence of Neurogenic locus notch homolog protein 3 (Homo sapiens) (Q9UM47 whole entry, looked up): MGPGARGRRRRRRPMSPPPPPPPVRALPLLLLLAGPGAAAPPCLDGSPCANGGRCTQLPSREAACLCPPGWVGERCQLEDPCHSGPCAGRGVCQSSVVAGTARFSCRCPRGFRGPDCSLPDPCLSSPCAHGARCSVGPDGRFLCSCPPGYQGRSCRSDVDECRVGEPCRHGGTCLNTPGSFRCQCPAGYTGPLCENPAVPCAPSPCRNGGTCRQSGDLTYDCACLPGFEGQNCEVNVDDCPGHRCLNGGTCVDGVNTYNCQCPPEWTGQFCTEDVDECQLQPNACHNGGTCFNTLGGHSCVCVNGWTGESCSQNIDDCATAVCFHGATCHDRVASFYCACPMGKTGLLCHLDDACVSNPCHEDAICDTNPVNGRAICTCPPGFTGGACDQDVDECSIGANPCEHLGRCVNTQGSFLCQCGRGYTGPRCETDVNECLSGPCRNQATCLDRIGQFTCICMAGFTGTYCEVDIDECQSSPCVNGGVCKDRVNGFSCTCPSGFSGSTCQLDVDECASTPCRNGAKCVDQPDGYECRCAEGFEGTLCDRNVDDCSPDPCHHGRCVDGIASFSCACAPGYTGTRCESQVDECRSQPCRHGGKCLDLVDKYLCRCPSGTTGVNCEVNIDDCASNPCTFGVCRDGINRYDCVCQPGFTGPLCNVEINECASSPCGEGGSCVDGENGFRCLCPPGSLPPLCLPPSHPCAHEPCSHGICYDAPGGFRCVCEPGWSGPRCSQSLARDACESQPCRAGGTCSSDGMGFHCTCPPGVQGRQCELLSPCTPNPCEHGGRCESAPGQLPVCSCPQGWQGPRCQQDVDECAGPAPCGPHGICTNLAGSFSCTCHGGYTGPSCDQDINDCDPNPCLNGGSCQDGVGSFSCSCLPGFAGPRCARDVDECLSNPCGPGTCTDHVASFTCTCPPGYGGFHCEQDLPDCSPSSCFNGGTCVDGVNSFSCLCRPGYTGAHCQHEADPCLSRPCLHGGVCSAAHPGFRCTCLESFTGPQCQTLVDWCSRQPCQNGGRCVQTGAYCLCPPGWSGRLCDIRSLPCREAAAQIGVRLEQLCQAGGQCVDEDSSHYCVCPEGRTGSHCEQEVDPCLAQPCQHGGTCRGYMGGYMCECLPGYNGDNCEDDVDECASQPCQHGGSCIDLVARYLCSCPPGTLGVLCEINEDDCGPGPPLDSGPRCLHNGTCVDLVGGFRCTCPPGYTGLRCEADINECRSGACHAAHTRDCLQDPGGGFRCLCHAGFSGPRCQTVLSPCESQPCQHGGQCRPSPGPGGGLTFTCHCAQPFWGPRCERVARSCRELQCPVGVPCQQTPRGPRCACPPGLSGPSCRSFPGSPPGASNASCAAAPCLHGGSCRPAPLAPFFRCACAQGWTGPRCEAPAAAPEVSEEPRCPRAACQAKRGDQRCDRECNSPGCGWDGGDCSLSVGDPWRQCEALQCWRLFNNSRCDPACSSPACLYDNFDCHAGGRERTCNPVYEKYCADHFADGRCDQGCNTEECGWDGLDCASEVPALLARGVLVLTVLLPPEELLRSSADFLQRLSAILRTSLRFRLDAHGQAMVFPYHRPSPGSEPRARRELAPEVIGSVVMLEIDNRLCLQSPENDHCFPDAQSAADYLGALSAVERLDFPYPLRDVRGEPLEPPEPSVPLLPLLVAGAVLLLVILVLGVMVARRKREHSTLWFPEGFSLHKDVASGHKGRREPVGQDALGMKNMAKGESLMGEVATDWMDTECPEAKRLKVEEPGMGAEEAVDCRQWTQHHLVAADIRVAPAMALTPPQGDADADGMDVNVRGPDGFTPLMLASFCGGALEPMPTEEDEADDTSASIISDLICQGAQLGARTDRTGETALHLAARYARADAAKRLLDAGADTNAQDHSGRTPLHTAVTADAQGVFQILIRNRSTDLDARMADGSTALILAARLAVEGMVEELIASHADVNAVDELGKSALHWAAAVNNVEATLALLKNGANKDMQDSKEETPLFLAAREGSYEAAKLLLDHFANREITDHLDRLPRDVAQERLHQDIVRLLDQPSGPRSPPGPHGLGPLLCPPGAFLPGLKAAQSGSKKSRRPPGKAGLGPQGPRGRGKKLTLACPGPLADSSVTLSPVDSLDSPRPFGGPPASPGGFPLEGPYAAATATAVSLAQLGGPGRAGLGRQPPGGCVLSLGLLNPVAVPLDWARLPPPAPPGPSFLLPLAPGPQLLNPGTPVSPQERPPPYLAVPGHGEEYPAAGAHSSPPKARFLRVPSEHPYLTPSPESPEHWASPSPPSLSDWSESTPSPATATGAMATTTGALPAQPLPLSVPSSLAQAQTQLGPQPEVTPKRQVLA

For `C=C(COC)/C(=C/C[C@@H](OC(C)=O)c1ccccc1OCCO)c1cnc2ccccc2c1`, the composite z-score in [1] is -0.0428; in test [2], 1.58; in test [3], -0.0695; in test [4], 0.339; in test [5], 1.03; in test [6] it was 1.23. For the same compound, the composite z-score was 1.13 in [7]; 0.278 in [9]; -0.169 in [10]; 1.56 in test [11]; 0.895 in test [15]; -0.154 in [17]. The composite z-score in [18] was 1.64; in [19], 1.09; in test [20], -0.0828. The z-score in [8] is -0.305 (inactive); in test [12], 0.27 (inactive); in test [13], -0.614 (inactive); in test [14], -0.112 (inactive); in test [16], 0.359 (inactive).
With `CC(C)[Si](C#CCCc1ccccc1)(O[C@H](c1ccccc1)c1cn(Cc2ccccc2)nn1)C(C)C`, the composite z-score in [1] is -0.454; in test [2] it was -0.137; in test [3] it was -0.116; in test [4], 0.529; in test [5] it was 0.186; in test [6], 0.215. Moreover, the composite z-score in test [7] was 1.12; in test [9] it was 0.584; in [10] it was 0.0401; in [11] it was 1.25; in test [15] it was 0.958; in test [17], -0.0095. Besides, the composite z-score in [18] was found to be 0.797; in test [19] it was 1.13; in test [20] it was 0.0276. Besides, the z-score is 0.0497 (inactive) in test [8]; -1.17 (inactive) in test [12]; -12.3 (active) in test [13]; -0.778 (inactive) in test [14]; 0.791 (inactive) in [16].
Regarding `C=CC[C@@]1(C(=O)OC)N=C(c2ccc(OCCCO)cc2)O[C@@H]1c1ccccc1N=[N+]=[N-]`, the composite z-score in test [1] is 0.172; in test [2], -0.0701; in test [3], 0.0555; in test [4], 0.256; in test [5], 1.47; in test [6] it was 1.49. In addition, the composite z-score amounted to 1.44 in test [7]; 0.587 in [9]; 0.154 in test [10]; 1.54 in [11]; 3.05 in [15]; 0.346 in test [17]. The composite z-score in [18] was 1.14; in test [19], 1.07; in test [20], 0.118. The z-score in [8] was 1.54 (inactive); in [12], -0.777 (inactive); in [13] it was -0.713 (inactive); in [14], 1.35 (inactive); in test [16] it was 0.643 (inactive).
As to `O=C1O[C@@H](c2ccccc2)[C@@H](c2ccccc2)N2[C@@H](c3ccccc3OCCO)[C@]3(C(=O)Nc4ccc(C#CCCO)cc43)[C@@H](C(=O)NC[C@H](O)c3ccccc3)[C@H]12`, the composite z-score was determined as 0.13 in [1]; 1.2 in test [2]; 0.277 in test [3]; 0.0012 in [4]; 0.381 in [5]; 1.63 in test [6]. Also, the composite z-score was determined as 1.36 in test [7]; 0.372 in test [9]; 0.192 in [10]; 1.54 in test [11]; 3.29 in test [15]; 1.07 in test [17]. Further, the results for the composite z-score in test [18], in test [19] and in [20] were 1.37, 0.944 and 0.506, respectively. Also, the z-score is -2.14 (inactive) in test [8]; 2.3 (inactive) in [12]; -1.71 (inactive) in test [13]; 4.29 (inactive) in test [14]; 0.535 (inactive) in [16].
Consider `CC1CC/C=C\[C@H]2OC34C=CCN(CCN5CCOCC5)C(=O)[C@H]3N(CCCO)C(=O)[C@@H]4C2C(=O)O1` (stereo not given in full), for which the composite z-score in test [1] was -0.215; in test [2], 0.0721; in [3], -0.183; in test [4], -0.0957; in test [5], -0.475; in test [6], -0.376. For the same compound, the composite z-score in [7] was 1.07; in test [9], -0.354; in test [10], -0.0994; in test [11] it was -0.536; in test [15], -0.299; in test [17], -0.21. Besides, the composite z-score in [18] is -0.639; in test [19], -0.271; in test [20] it was -0.239. Also, the z-score is 0.149 (inactive) in test [8]; 0.236 (inactive) in [12]; -0.218 (inactive) in test [13]; 0.585 (inactive) in test [14]; -0.546 (inactive) in test [16].
